Laboratory results from paper PMC7862700, “An all-to-all approach to the identification of sequence-specific readers for epigenetic DNA modifications on cytosine”.

Columns and labels:
Assay in all cases: DAPPL (digital affinity profiling via proximity ligation, sequencing); 10 mM Tris-HCl pH 7.5, 50 mM NaCl, 1 mM DTT, 4% glycerol, room temperature, 30 min; GST-TFs on glutathione beads, 16-mer random dsDNA library, 0.1% formaldehyde crosslink after washing; high values mean tight binding
Conditions in all cases: protein: recombinant; tags: N-terminal GST; dsDNA, one strand shown
FEV = target: T1, FEV (Homo sapiens, UniProt Q99581 1-238)
T1 sequence: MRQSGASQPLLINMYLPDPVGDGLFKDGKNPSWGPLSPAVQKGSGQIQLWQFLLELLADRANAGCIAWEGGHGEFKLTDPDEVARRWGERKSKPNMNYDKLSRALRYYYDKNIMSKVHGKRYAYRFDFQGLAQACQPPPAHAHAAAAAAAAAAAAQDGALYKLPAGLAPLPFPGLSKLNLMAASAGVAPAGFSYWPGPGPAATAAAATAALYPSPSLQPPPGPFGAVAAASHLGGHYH
Outline: (§1)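 Sequencing on an Illumina NextSeq500 followed washing, crosslinking with 0.1% formaldehyde, proximity ligation (BsaI/T4 ligase, 1 h, 37 °C) and PCR amplification of pools that had been incubated for 30 min at room temperature with 200 nmole of a random double-stranded 16-mer DNA library in Tris/NaCl/DTT/glycerol buffer. Each pool held DNA-barcoded human transcription factors, expressed in yeast as GST fusions and captured on glutathione beads, plus a tag-only sample. Binding signal is a hexamer's read frequency for a factor divided by its frequency in the tag-only sample.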

ETV5 = ETV5 (Homo sapiens, UniProt P41161 1-510)
Chain of ETV5 (P41161 whole entry): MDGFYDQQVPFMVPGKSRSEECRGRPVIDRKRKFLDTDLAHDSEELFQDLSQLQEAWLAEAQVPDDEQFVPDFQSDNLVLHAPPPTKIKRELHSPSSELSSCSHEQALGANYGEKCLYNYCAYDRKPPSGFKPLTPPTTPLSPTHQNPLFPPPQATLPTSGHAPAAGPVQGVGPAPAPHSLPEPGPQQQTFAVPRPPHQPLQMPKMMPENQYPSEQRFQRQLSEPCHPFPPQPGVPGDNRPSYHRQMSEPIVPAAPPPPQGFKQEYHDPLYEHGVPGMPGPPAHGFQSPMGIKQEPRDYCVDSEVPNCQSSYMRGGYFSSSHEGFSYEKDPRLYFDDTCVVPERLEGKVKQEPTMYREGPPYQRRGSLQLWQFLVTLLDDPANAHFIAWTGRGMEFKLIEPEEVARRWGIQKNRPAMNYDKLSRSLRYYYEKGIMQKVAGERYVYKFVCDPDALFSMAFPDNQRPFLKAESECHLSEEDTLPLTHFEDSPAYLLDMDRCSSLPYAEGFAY
Outline: as §1

SPIC = target: T2, SPIC (Homo sapiens, UniProt Q8N5J4 1-248)
T2 sequence: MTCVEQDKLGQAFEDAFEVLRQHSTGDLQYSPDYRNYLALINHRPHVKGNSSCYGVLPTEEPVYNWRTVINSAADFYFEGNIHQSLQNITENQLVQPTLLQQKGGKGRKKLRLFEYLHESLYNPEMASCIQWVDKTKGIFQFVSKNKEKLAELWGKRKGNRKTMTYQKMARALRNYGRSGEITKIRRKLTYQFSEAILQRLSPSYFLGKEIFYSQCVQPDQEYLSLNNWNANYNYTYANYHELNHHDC
Outline: as §1

ELF4 = ELF4 (Homo sapiens, UniProt Q99607 1-663)
Chain of ELF4 (Q99607 whole entry): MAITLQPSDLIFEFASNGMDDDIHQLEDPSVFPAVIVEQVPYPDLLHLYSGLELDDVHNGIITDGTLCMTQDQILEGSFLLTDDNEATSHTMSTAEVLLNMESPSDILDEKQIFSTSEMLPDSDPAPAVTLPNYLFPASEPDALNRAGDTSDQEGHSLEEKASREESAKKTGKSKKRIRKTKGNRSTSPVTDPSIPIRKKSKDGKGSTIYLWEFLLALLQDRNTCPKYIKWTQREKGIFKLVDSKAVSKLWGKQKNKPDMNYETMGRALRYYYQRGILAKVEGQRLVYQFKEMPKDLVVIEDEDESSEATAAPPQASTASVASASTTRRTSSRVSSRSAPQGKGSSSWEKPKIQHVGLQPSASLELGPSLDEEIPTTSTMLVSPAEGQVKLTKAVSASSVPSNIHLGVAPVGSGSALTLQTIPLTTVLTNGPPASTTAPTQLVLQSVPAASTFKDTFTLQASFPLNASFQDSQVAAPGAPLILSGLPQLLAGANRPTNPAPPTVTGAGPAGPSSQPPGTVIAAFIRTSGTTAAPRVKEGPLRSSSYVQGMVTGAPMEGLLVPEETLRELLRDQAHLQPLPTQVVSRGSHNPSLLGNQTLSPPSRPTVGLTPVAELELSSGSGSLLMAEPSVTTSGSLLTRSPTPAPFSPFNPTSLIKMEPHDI
Outline: as §1

ELK4 = target: T3, ELK4 (Homo sapiens, UniProt P28324-2 1-405)
T3 sequence: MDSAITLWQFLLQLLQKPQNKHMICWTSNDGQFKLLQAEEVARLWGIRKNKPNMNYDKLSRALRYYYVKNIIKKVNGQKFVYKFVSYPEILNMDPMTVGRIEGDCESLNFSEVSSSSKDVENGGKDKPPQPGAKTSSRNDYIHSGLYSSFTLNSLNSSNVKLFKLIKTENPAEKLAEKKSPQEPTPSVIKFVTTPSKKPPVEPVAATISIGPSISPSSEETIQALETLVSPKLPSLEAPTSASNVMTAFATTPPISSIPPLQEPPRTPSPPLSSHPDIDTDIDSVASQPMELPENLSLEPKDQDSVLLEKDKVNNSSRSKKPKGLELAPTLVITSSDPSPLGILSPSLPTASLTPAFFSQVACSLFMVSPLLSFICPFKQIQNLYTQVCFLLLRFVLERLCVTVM
Outline: as §1

ETV2 = target: T4, ETV2 (Homo sapiens, UniProt O00321 1-342)
T4 sequence: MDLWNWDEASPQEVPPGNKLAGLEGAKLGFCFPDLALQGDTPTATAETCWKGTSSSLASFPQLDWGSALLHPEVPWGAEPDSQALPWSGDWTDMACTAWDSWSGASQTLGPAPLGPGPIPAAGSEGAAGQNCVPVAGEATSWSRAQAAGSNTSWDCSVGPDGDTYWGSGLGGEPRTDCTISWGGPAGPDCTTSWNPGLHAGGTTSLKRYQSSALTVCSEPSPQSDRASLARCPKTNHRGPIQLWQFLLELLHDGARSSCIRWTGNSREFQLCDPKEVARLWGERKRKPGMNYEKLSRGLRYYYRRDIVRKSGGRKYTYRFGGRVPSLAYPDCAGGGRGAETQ
Outline: as §1

ELF3 = target: T5, ELF3 (Homo sapiens, UniProt P78545 1-371)
T5 sequence: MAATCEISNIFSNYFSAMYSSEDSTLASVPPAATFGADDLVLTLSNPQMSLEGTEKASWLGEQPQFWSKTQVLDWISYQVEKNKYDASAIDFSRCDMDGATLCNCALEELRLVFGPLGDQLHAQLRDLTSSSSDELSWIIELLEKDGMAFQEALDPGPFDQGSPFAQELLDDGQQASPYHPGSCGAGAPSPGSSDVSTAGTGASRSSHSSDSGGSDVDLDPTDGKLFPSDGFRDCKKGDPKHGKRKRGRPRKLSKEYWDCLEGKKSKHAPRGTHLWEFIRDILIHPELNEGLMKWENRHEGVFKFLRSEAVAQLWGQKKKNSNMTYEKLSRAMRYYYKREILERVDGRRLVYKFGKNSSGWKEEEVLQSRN
Outline: as §1

CRX = CRX (Homo sapiens, UniProt O43186 1-299)
Chain of CRX (O43186 whole entry): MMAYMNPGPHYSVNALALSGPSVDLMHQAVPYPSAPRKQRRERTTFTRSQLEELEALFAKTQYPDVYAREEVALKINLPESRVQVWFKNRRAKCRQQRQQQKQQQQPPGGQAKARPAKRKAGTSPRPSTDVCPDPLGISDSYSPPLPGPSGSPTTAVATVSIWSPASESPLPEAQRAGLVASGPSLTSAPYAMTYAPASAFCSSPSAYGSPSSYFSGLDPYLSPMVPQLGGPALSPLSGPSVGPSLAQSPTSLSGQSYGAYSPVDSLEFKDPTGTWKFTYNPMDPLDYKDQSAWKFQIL
Outline: as §1

ETV1 = ETV1 (Homo sapiens, UniProt P50549 1-477)
Chain of ETV1 (P50549 whole entry): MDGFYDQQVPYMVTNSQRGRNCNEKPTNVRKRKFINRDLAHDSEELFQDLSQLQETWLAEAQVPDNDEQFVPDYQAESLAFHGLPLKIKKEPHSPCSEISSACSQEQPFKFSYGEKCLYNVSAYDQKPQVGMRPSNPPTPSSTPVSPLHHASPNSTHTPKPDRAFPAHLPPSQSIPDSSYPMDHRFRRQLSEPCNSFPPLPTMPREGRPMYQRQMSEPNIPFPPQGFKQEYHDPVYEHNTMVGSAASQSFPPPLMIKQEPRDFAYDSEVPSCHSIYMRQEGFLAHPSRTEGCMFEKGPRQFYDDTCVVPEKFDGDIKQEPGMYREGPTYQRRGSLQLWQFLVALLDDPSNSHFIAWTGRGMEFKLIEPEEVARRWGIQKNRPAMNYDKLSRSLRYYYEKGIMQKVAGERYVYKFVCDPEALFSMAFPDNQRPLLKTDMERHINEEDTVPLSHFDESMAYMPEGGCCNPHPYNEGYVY
Outline: as §1

ERF = target: T6, ERF (Homo sapiens, UniProt P50548 1-548)
T6 sequence: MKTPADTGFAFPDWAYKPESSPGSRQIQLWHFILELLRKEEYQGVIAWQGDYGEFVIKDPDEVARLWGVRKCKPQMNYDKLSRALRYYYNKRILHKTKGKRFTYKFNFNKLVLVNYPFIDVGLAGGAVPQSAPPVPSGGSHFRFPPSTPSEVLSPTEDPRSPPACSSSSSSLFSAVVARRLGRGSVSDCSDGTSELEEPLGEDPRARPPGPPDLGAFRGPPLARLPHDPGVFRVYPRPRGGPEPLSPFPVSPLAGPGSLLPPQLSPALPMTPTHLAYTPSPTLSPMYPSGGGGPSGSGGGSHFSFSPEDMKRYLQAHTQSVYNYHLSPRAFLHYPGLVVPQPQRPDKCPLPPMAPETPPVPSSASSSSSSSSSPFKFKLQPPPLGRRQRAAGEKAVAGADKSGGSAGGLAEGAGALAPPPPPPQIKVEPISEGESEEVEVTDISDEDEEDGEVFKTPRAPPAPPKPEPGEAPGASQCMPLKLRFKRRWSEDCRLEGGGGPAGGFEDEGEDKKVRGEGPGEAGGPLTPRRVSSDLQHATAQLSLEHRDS
Outline: as §1

ETV3L = target: T7, ETV3L (Homo sapiens, UniProt Q6ZN32 1-361)
T7 sequence: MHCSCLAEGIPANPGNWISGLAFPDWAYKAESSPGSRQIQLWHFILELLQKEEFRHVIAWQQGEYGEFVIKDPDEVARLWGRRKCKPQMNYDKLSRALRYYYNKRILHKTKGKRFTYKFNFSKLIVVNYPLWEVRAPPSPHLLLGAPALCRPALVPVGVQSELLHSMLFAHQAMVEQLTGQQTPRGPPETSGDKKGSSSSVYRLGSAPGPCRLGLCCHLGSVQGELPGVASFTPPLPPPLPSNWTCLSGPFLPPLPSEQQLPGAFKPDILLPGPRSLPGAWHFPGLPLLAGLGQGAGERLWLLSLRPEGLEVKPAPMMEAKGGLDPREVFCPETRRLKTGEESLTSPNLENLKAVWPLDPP
Outline: as §1

ETS2 = target: T8, ETS2 (Homo sapiens, UniProt P15036 1-469)
T8 sequence: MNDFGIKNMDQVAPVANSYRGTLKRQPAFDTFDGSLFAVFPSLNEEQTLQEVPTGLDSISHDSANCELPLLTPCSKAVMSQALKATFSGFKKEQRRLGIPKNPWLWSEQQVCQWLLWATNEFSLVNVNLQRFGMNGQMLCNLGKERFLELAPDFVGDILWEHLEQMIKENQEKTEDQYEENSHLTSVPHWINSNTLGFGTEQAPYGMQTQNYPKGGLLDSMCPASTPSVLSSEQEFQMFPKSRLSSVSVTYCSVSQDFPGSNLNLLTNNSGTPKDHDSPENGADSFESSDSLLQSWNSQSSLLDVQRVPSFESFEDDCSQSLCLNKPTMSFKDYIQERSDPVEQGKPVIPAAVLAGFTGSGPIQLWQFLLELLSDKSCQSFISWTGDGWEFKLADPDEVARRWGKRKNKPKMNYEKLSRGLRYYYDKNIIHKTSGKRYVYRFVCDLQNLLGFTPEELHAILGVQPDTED
Outline: as §1

SPDEF = target: T9, SPDEF (Homo sapiens, UniProt O95238 1-335)
T9 sequence: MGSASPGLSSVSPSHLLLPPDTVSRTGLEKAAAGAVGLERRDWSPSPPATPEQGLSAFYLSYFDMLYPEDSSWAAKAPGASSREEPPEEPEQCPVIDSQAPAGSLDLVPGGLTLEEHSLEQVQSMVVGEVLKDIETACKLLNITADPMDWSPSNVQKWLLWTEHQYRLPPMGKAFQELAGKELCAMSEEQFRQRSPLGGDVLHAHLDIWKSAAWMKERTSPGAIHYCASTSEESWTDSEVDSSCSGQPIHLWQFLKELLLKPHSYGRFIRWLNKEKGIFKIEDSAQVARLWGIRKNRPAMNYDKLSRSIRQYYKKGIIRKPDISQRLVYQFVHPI
Outline: as §1

ETV7 = target: T10, ETV7 (Homo sapiens, UniProt Q9Y603 1-341)
T10 sequence: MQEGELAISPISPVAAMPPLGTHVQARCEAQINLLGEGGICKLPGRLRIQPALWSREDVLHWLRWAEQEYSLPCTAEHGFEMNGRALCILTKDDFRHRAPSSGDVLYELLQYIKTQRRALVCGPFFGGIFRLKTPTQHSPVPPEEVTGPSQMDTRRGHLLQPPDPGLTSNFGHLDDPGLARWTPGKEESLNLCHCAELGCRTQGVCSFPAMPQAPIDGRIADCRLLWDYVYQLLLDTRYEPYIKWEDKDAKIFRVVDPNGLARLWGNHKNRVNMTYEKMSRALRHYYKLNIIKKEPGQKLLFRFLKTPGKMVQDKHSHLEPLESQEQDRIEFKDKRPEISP
Outline: as §1

ELF5 = target: T11, ELF5 (Homo sapiens, UniProt Q9UKW6-2 1-255)
T11 sequence: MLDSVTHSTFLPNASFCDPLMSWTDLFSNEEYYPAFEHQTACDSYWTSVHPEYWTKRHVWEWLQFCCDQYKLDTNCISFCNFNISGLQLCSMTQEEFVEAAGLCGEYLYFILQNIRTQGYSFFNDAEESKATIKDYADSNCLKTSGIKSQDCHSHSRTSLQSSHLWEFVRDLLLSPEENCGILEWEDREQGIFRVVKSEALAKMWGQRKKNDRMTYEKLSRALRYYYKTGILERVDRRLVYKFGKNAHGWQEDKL
Outline: as §1

ETV3 = target: T12, ETV3 (Homo sapiens, UniProt P41162-2 1-143)
T12 sequence: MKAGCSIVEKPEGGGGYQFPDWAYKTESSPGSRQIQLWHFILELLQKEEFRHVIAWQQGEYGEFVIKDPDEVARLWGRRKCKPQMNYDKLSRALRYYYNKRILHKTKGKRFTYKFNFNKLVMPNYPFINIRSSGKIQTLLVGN
Outline: as §1

ETV6 = ETV6 (Homo sapiens, UniProt P41212 1-452)
Chain of ETV6 (P41212 whole entry): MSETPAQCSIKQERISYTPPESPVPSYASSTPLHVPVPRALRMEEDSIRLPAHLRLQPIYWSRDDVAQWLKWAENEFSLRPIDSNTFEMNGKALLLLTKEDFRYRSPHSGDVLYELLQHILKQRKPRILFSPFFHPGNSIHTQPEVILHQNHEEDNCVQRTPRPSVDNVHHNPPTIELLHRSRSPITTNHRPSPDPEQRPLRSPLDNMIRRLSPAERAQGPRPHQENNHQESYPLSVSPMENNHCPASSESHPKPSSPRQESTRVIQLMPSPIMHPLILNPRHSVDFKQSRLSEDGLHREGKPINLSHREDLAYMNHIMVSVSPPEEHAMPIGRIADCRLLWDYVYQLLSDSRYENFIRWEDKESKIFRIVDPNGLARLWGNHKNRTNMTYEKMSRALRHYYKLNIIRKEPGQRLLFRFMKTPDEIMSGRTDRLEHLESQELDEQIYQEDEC
Outline: as §1

TGTATA
binding signal (FEV): 1.02 fold enrichment (6-mer frequency, TF over GST control)
binding signal (ETV5): 1.15 fold enrichment (6-mer frequency, TF over GST control)
binding signal (SPIC): 1.07 fold enrichment (6-mer frequency, TF over GST control)
binding signal (ELF4): 1.06 fold enrichment (6-mer frequency, TF over GST control)
binding signal (ELK4): 1.22 fold enrichment (6-mer frequency, TF over GST control)
binding signal (ETV2): 1.04 fold enrichment (6-mer frequency, TF over GST control)
binding signal (ELF3): 1.02 fold enrichment (6-mer frequency, TF over GST control)
binding signal (CRX): 1.03 fold enrichment (6-mer frequency, TF over GST control)
binding signal (ETV1): 1.16 fold enrichment (6-mer frequency, TF over GST control)
binding signal (ERF): 1.24 fold enrichment (6-mer frequency, TF over GST control)
binding signal (ETV3L): 1.11 fold enrichment (6-mer frequency, TF over GST control)
binding signal (ETS2): 1.1 fold enrichment (6-mer frequency, TF over GST control)
binding signal (SPDEF): 1.24 fold enrichment (6-mer frequency, TF over GST control)
binding signal (ETV7): 1.09 fold enrichment (6-mer frequency, TF over GST control)
binding signal (ELF5): 1.11 fold enrichment (6-mer frequency, TF over GST control)
binding signal (ETV3): 1.04 fold enrichment (6-mer frequency, TF over GST control)
binding signal (ETV6): 1.04 fold enrichment (6-mer frequency, TF over GST control)
